Bioassay records as filed in PubChem BioAssay.
This is a sample that favours compounds with a hit; in the whole collection about 17% have one here.
TDP1 cell noCPT – qHTS for Inhibitors of human tyrosyl-DNA phosphodiesterase 1 (TDP1): qHTS in cells in absence of CPT; DT40 Tdp1-/- hTDP1 cells, no CPT, ATP luminescence, 48 h; Potency, µM (titrated, usually from 46.2 µM), inactives show at the top dose activity change, negative = growth inhibition, most hits filed as inhibitors; 420,000 tested, 15% active; further: on the % scale 0 is the no-effect control and ±100 the full control effect; nearly all actives have a fitted effect of over 55% in size
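Cells were dispensed at 400 per well, compounds added by pin tool, plates incubated ≥48 hr at 37 °C, then CellTiter-Glo added for 30 min at room temperature before luminescence reading. Line: DT40 Tdp1-/- complemented with hTDP1; camptothecin omitted.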
ClpP mod – qHTS Assay for Activators of ClpP; ATP-dependent Clp protease proteolytic subunit (Bacillus subtilis (strain 168)), P80244; purified B. subtilis ClpP, FRET peptide cleavage, 20 min; Potency, µM (top dose mostly 57.5 µM), for inactives: at the highest dose activity change, negative = active; 340,000 tested, 1.9% active; AID 651965, 2013; active means well fitted falling curve with a large enough effect; inconclusive means small, poorly fitted or top-dose-only effect; inactive means no such curve, though single readings can be large or run the other way; further: the source files actives as falling curves though it sought activators and does not explain the sign; nearly all actives have a fitted effect of over 65% in size
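Purified B. subtilis ClpP, 10 microg/mL final in Tris/HCl pH8 with KCl, BSA, glycerol and Tween-20, cleaved an Abz/nitrotyrosine-quenched decapeptide. Fluorescence (ex 320, em 430) was read at 0 and 20 min at room temperature. Delta was normalized to 5.8 microM ADEP and DMSO/no-enzyme controls.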
DT40 TDP1 CPT – growth inhibition of DT40 Tdp1-/-;hTDP1 cells with camptothecin (screen for TDP1 inhibitors) | chicken DT40 Tdp1-/-;hTDP1 cells + 20 nM CPT, ATP luminescence, 48 h | Potency, µM (top dose mostly 46.2 µM), for inactives: at the top dose activity change, negative = growth inhibition, usual class: inhibitors | 420,000 tested, 12% active | AID 686979; further: on the % scale 0 is the no-effect control and ±100 the full control effect; nearly all actives have a fitted effect of over 55% in size
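Chicken DT40 Tdp1-/- cells complemented with human TDP1, 400 cells/well, exposed to compounds plus 20 nM camptothecin for at least 48 h at 37 C; viability read as ATP content by CellTiter-Glo luminescence.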
TDP1 inh – inhibitors of human tyrosyl-DNA phosphodiesterase TDP1; Potency, µM (series often up to 130 µM), inactives show at the top dose activity change, negative = inhibition, actives largely listed as inhibitors; recombinant TDP1, AlphaScreen DNA substrate cleavage; AID 485290; 350,000 tested, 0.28% active; Q9NUW8; further: on the % scale 0 is the no-effect control and ±100 the full control effect; nearly all actives have a fitted effect of over 40% in size
Target sequence (Q9NUW8 whole entry, looked up): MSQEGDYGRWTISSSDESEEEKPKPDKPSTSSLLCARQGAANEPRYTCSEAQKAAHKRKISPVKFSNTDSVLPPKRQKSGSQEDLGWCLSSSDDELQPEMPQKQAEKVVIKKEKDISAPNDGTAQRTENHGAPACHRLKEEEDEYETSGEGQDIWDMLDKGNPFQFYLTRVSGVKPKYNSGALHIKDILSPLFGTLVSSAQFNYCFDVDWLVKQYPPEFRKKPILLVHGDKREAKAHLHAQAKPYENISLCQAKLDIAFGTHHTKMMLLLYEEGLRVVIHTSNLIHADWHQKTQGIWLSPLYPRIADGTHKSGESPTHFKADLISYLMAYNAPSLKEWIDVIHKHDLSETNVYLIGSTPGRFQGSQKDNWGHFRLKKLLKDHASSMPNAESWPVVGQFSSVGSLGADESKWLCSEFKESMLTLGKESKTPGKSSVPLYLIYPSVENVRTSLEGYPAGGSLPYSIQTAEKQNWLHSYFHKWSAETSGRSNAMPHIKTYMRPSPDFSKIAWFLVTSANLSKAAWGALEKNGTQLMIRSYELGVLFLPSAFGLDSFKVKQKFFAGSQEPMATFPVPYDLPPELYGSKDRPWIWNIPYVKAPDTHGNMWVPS
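Enzyme-compound mixtures sat 15 min at room temperature, followed by a 5 min reaction with 15 nM final substrate and 10 min with AlphaScreen beads. Recombinant human Tdp1 was used at 1 nM final.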
Numbers without * were called inactive; ? = inconclusive; nt = no result shown; [ ] = dose if it differs, or a comment. Unless noted, the call rests on the fitted dose curve; in most records, active means well fitted curve in the direction sought with a large enough effect; inconclusive means small, poorly fitted or top-dose-only effect, or another doubt; inactive means no such curve, though single readings can be large; an effect the other way counts as inactive or inconclusive. Potency means the concentration at half of the fitted maximal effect.

SMILES	TDP1 cell noCPT	ClpP mod	DT40 TDP1 CPT	TDP1 inh
O=C1C(Cl)=C(Nc2cccc(O)c2)C(=O)N1Cc1ccccc1	?	nt	23µM*	0%
CC1(C)C(=O)Nc2ccccc2N1C(=O)COc1ccc(C#N)cc1	12%	0%	-11%	-5%
Cc1noc(C)c1CSCC(=O)Nc1ccccc1N1CCCC1	?	nt	-18%	nt
Cc1ccc(COC(=O)c2cc([N+](=O)[O-])ccc2N2CCOCC2)cc1	nt	nt	nt	6%
COc1ccc(OC)c(NC(=O)C2(C)CCN2C(=O)C2(c3ccccc3)CCCC2)c1 (stereo not drawn)	23µM*	-1%	?	nt
Cn1c(=O)c(-c2cccs2)nc2cnc(N3CCNCC3)nc21	-26%	nt	-21%	nt
Cc1ccc(NS(=O)(=O)c2cccc(C(=O)NC3CC3)c2)c(C)c1	-14%	-2%	-20%	0%
COc1ccc(C(=O)c2ccc(Br)cc2)c(OC)c1OC	-25%	2%	-6%	nt
CC(=O)Nc1ccc(-c2cc(-c3ccccc3)nc(-c3ccccc3)n2)cc1	?	28µM*	?	5%
COc1ccc(C(=O)CSc2nnc(CN3CCCCC3)n2-c2ccc(F)cc2)cc1	13µM*	nt	21µM*	2%
CN1CCN(c2ncc3nc(-c4cccs4)c(=O)n(Cc4cccs4)c3n2)CC1	?	nt	18µM*	nt
O=C(OCCOc1ccc(F)cc1)c1ccc(S(=O)(=O)N2CCCC2)cc1	2.3µM*	-2%	-9%	-10%[56.1 µM]
C=CC(=O)Nc1cccc(Nc2nc(N[C@H]3CC[C@H](N(C)C)CC3)nc3c2ncn3C(C)C)c1	0.21µM*	-5%	0.15µM*	nt
N=C(N1CCCc2ccccc21)N1CCCc2ccccc21	21µM*	nt	16µM*	nt
Cc1ccc(NS(=O)(=O)c2ccc(NC(=O)c3ccc(Br)o3)cc2)c(C)c1	26µM*	-6%	?	6%
Cc1ccc(OCC(=O)Nc2ccccc2N2CCOCC2)c(C)c1	?	0%	18µM*	2%
CCC(C)NC(=O)c1ccc2c(c1)N(Cc1ccccc1)C(=O)c1ccccc1S2(=O)=O (stereo not drawn)	-20%	0%	?	5%
CN(C)Cc1ccccc1-c1cc(Nc2ccccc2)ncn1	-9%	nt	3%	-5%[56.1 µM]
CCOC(=O)c1c(C)oc2nc(C)nc(NCc3ccc(OC)cc3OC)c12	13µM*	-1%	?	-1%
COC(=O)c1cc2c([nH]c3ccccc32)c(C)n1	nt	nt	nt	6%
CC(C)NC(=O)Cn1c(=O)nc(-c2ccccc2F)c2cc(Cl)ccc21	7.3µM*	-4%	-65%	-4%
COCCn1c(C)cc(C(=O)CSc2nc(C)cc(C)c2C#N)c1C	18µM*	1%	21µM*	5%
Cc1ccc(-n2nc(C)c3c(-c4cccs4)c(C#N)c(N)nc32)cc1	23µM*	-13%	?	-4%
COc1cc(OC)c(OC)cc1CN1CCC(n2cc(C(=O)N3CCCCC3)nn2)CC1	-8%	nt	8%[9.04 µM]	nt
CC(=O)N1c2ccc(S(=O)(=O)NCC3CCC(C(=O)Nc4ncccc4C)CC3)cc2CC1C (stereo not drawn)	-3%	0%	?	4%
SMILES	TDP1 cell noCPT	ClpP mod	DT40 TDP1 CPT	TDP1 inh
CC(C)(C)C(=O)Nc1cccc(C(=O)OCc2cc(=O)n3nc(C4CC4)sc3n2)c1	18µM*	0%	?	-1%
C[C@H](CO)N1C[C@H](C)[C@@H](CN(C)S(=O)(=O)c2ccccc2)Oc2c(cccc2N(C)C)C1=O	?	-1%	?	1%
CCOc1ccc(S(=O)(=O)N2CCN(c3ccccc3)CC2)c2cccnc12	-1%	-3%	0%	7%
CN1C(c2ccccc2)CCOS1(=O)=O (stereo not drawn)	?	1%	?	nt
COc1ccccc1NC(=O)N1CC(=O)Nc2sc3c(c2C1c1ccccc1)CCCC3 (stereo not drawn)	18µM*	?	23µM*	3%
CCOC(=O)N1CCN(c2ccc(S(=O)(=O)N3CCC(C)CC3)cc2[N+](=O)[O-])CC1	13µM*	-2%	21µM*	2%[56.1 µM]
Cc1cccc(/C=C/C(=O)c2cc(Br)ccc(=O)c2O)c1	3.3µM*	1%	3.3µM*	8%
COc1ccccc1/C=C1\Oc2cc(OC(=O)N3CCOCC3)ccc2C1=O	23µM*	-5%	15µM*	3%
Cc1cc(C)cc(NC(=O)C[n+]2ccccc2)c1	-22%	nt	-11%	4%
O=C(Nc1cccc(C(F)(F)F)c1)c1noc2c1CCc1ccccc1-2	?	-8%	10µM*	-2%
O=C(NCCc1ccccc1)C1CCCN1S(=O)(=O)c1ccc(Cl)cc1 (stereo not drawn)	?	nt	-27%	8%[0.0935 µM]
Cc1ccc(S(=O)(=O)NC(=O)C2(C)CCN2C(=O)Cc2ccc(C(C)(C)C)cc2)nc1 (stereo not drawn)	-11%	0%	0%	nt
CN(CC(=O)Nc1ccc(F)cc1)C(=O)CN1C(=O)NC(CCc2ccccc2)C1=O (stereo not drawn)	26µM*	0%	12µM*	nt
Cc1nc2nncn2c(Nc2ccccc2)c1C	18µM*	-1%	21µM*	9%
CC1C(=O)Nc2ccc(S(=O)(=O)N3CCN(c4cccc(C(F)(F)F)c4)CC3)cc2NC1=O (stereo not drawn)	-69%	-2%	26µM*	0%
CCC(=O)Nc1cc(-c2cccc(C)c2)nn1-c1ccccc1	?	-1%	?	3%
COc1cc(C(=O)c2cocc2C(=O)c2ccc3c(c2)OCO3)cc(OC)c1OC	0.73µM*	0%	0.73µM*	1%
CCOc1nc2c(c(-c3cccs3)c1C#N)Cc1ccccc1-2	-9%	nt	-13%	-1%
CCN1CCN(C(=O)c2cc(COc3ccc(F)c(F)c3)on2)[C@@H](C)C1=O	21µM*	0%	15µM*	nt
COC(=O)c1scc(-c2ccc(C)cc2)c1S(=O)(=O)N1CCN(c2cccc(Cl)c2)CC1	18µM*	-1%	18µM*	2%
CCCC(=O)NNC(=O)c1c(O)c2ccccc2[nH]c1=O	?	nt	2%	2%
COC(=O)CSc1nc(-c2ccccc2)nc2ccccc12	-17%	1%	-13%	-3%
CCCOC1CCCN(C(=O)c2ccc3oc(C(C)C)nc3c2)C1 (stereo not drawn)	-16%	5%	?	3%
O=C(N=Nc1ccc(NOC(=O)c2ccccc2Br)cc1)c1ccccc1O	nt	nt	nt	0%
O=C(c1ccccc1NS(=O)(=O)c1ccc(Br)s1)N1CCCC1	-1%	16µM*	-9%	5%
SMILES	TDP1 cell noCPT	ClpP mod	DT40 TDP1 CPT	TDP1 inh
COc1ccc(-c2nc3sc(CCNC(=O)C(=O)Nc4ccc(C)c(F)c4)c(C)n3n2)cc1	1%	-4%	19%	0%
CC(=O)N1CCCc2cc(S(=O)(=O)N(CCN(C)C)Cc3ccccc3)ccc21	-16%	-3%	2%	4%
CC1=CC(=O)C(Sc2ccc(C)cc2)=CC1=O	1.6µM*	-2%	1.8µM*	nt
COc1ccc(NS(=O)(=O)c2cc(N)ccc2N2CCCCC2)cc1	-12%	0%	?	6%
CCn1c(=O)cc(SCC(=O)NCC2CCCO2)c2ccccc21 (stereo not drawn)	1%	?	0%	6%
CCCCOc1ccc(C(=O)N(Cc2ccc(N(C)C)cc2)Cc2ccco2)cc1	13µM*	-1%	?	12%
CO/C=C\C=C/c1nnn(-c2ccc(Cl)cc2)n1	23µM*	nt	?	5%
